Test results from PubChem BioAssay AID1508600 (Functional Genomics Laboratory (NCATS/FGL), 2020).
Among all 53,000 sequences or so, about 3,700 (7%) were called active. This is one part of a sample in which actives are shown more often than they occur. A number with no mark means an inactive call.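 How the source made its calls: active means gene knockdowns whose robust z-score for IL-1 alpha signal is at least 2 or at most -2, so actives lie on both sides; inactive means the rest.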

Experiment: Components of the Cytosolic LPS Sensing Pathway: Gene Identification via Genome-wide siRNA Screen;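 further: robust z of the log signal after scaling to non-targeting control siRNA wells of the plate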
Details: RAW264.7 macrophages, IL-1a HTRF, actives lie on both sides, screened at 100 nM (by protocol), cells primed 5 h with Pam3CSK4 first
Method in brief: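 Read-out: IL-1a HTRF on supernatant, divided by plate negative-control median ×100, log-transformed and converted to robust z-score. Cells were RAW264.7 given 100 nM siRNA, Pam3CSK4-primed 5 hours, then LipidA-transfected 24 hour.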

| Sequence | z-score |
| --- | --- |
| GGGAUUGUAUGAGUGCACATT against Coa4 | 0.657 |
| CCGGUAUUUAGGAACUGCCTT against Irak2 | -1.66 |
| GGCAGAAACGUGGACUAAATT against Mmp12 | -1.29 |
| GGAUAACUCACAAGAGUCUTT against Zdhhc16 | -0.296 |
| GGUGCUCAAAUCCUCUUGATT against Ctps | -0.0545 |
| GGCUGCUGUCAUUAUUUGUTT against Terf2 | -0.768 |
| GCCCACCUAAACCAACAGUTT against Dap | 0.989 |
| GCCAGAAGACUGUAUACCATT against Rp9 | -0.0396 |
| GGACAGGAAGGUCAUCCCUTT against Sntb2 | -0.568 |
| GGCUUACCUGGUCUACUCCTT against Wnt8b | -0.95 |
| GGGUUUGUGGGAUACAAUCTT against Smarce1 | 2.97 (active) |
| GCUGUACCCGAAUGAGUUUTT against Mgat2 | 2.54 (active) |
| GGGAUUUGUUGUCUAAGAUTT against Mapk10 | -0.54 |
| CGCAAGUAUUUCCACCAUATT against Clk4 | -0.41 |
| GGAUUACGGUGGGAUCAUGTT against Faxc | -1.38 |
| CCUGUUUCAGUCAUUAGUGTT against Slc22a2 | 2.6 (active) |
| CCUCACAAUAUCUUUAGAATT against Cep162 | -0.0322 |
| GGUCUCCAUUUCUUUCUGCTT against Nmd3 | -0.952 |
| GCUGUUGCUGGCUAUUCUGTT against Eef2kmt | -2.3 (active) |
| GCCAUUCUAGAACCUGUAGTT against Zwint | -1.65 |
| GGAGAAAGAUGGCAUAAUGTT against Slitrk6 | -0.595 |
| GGAAAAACUGAGAAAACUUTT against Lyrm1 | -2.41 (active) |
| GGAGAUGCUAGAAAUUGUGTT against Hpca | -0.909 |
| CCAAUAUGCUCAGUAUUACTT against Eya4 | -1.36 |
| CGAUUCCGUCAAAUUAAAGTT against Catsper2 | 0.156 |
| GCAGGUCCUGACCUAUGUGTT against Cyp27b1 | -0.556 |
| CCCUCUGAACUAUAUGACUTT against Olfr700 | -1.09 |

| Sequence | z-score |
| --- | --- |
| CCAUUUUUACCUACAUCCATT against Olfr452 | 2.43 (active) |
| GGGAUGUGAGGGAAUUAACTT against B4galt3 | -1.03 |
| CGCACCUUUCUUUGGAAUGTT against Rab1b | 1.72 |
| CCUCUGUUUGUGCGCCAUATT against Uqcrfs1 | 0.402 |
| GGUCUUACCUUUUGAAAAATT against Mtbp | 0.0999 |
| GGAAAAACUCCCUCGGUACTT against Rps11 | 0.683 |
| GGGUUUGACCUGAUUUCUCTT against Col9a1 | 0.305 |
| GGAAAAAGUGCAUUUAUGUTT against Prpf40a | -1.16 |
| GGAAGCUGAUGGCUAUGACTT against Arc | -0.943 |
| GGUGCUAGUGGUGACCAUGTT against Pign | 2.2 (active) |
| GGAUGUGGUUCAGAAGGCCTT against Stab1 | -0.29 |
| GCCAGAGUUUAUUAACUGCTT against Stxbp6 | -0.809 |
| GCUCCCAUUAUCAUUCAAATT against D3Ertd751e | 1.67 |
| GGUGGUAAUAGACAAACACTT against Ctdnep1 | -0.749 |
| GGGCGAUAUUAUGAGCAACTT against Atp1b2 | 3.78 (active) |
| GGCCAGUCCAAAGACCAUCTT against Hsd3b7 | 1.95 |
| GGGCACACGUACCAACUAUTT against Mib2 | -0.458 |
| GGUUAUGGAGACAAAGGAUTT against Sik1 | -1.33 |
| GGAUCUUGAGUUGGAGUCCTT against Nupr1l | -0.319 |
| GGAGAUCAUGCUCAAGAACTT against Dgke | 0.176 |
| GCUCAUAAUUUUGACAGCUTT against Cyp51 | 0.168 |
| CGACUUUGGAGAAUUUCAATT against Synrg | -0.573 |
| GGUGAUGAUGUCCAGAAGUTT against Kdm4d | -0.913 |
| GGGAUUGGAAGAGAAAUGGTT against Hsd11b1 | 0.362 |
| GCUCAACUUCUGAAUUAUATT against Enpep | 2.64 (active) |
| GCGGAAGUCGGAUUUUAUCTT against Kif1c | 3.01 (active) |
| GCUAGUUAUCUAAUCUCUGTT against Nuak1 | 2.79 (active) |
